Here are results for 69 molecules from ChEMBL document CHEMBL4513216, “Probing the Open Global Health Chemical Diversity Library for Multistage-Active Starting Points for Next-Generation Antimalarials” (ACS Infect Dis, 2020).

Screen size: about 68,000 compounds; about 2,700 (4%) showed an effect of 50% or more. Only a selection was taken, and strong results are over-represented in it overall.

This experiment deals with Plasmodium berghei. The experiment is described as follows: Screen against P. berghei liver stage (PbLuc), transformed with Luciferase, at 2uM. Type of experiment: functional, HepG2. The conditions noted are these: tested at 2 uM.
For the molecule `O=C(Nc1ccccc1F)N1CCN(Cc2noc(C3CC3)n2)CC1`, the INHIBITION amounted to 11.1%.
For `CN1CCc2ncc(CNc3cc(N(C)C)ncn3)n2CC1` the value was -14.45%; for `CC(C)Oc1cc(N2CCC(N3CCC(O)CC3)CC2)nc(N)n1`, 2.39%.
The same measure for `CCN(CC)CCCNC(=O)c1nn(CC)cc1Cl`: 24.34%; for `CC1CN(CC(=O)N2CCOCC2)CCN1Cc1nccn1C` (centres undefined): 66.27%.
For `CCc1ncncc1C(=O)Nc1ccc2ccn(CCN(C)C)c2c1` the value was 38.87%.
Consider `CN(C)c1cc(C(=O)N2CCCCC2Cn2cccn2)ccn1` (centres undefined), for which the INHIBITION was found to be -7.15%.
For `Cc1nn(C)c(N(C)C)c1CNCc1cccc(Cn2cccn2)c1` the value was 50.32%; for `CC(C)NC(=O)c1cc2c(c3ccccc3n2C)n1C(=O)N(C)C`, 9.21%; for `Cn1cccc1C(=O)OCCNC(=O)c1ccccc1`, -9.17%.
For `Cc1cccc(NCC(=O)Nc2cc(F)ccc2F)c1C(N)=O` the value was 38.91%; for `CC[C@H](C)[C@H](NC(=O)Cc1csc(-c2cccc(Cl)c2)n1)C(=O)O`, 13.05%; for `CCC(C)NC(=O)c1nnn(-c2cccc3c2CCN(C)C3)c1C` (centres undefined), -46.36%.
`O=C(COCC(F)(F)F)NC1CCCc2cc(OC(F)F)ccc21` (centres undefined): the INHIBITION is 60.52%.
For `CN(C)C(=O)N1CCc2onc(C(=O)Nc3cccnc3)c2C1` the value was 67.19%.
As for `CC(=O)N1N=C(c2ccco2)OC1C(=O)NCC(C)C` (centres undefined), the INHIBITION is reported as 5.77%.
The same measure for `Cc1ccc(CN2CCOC3(CCN(C(=O)N4CCCC4)CC3)C2)cc1`: 33.35%; for `COc1ccccc1C(=O)NC(CC(=O)O)c1cccs1` (centres undefined): 24.31%; for `Cc1nnc([C@@]23CCO[C@@H]2CCN(S(=O)(=O)c2cccnc2)C3)o1`: 38.17%.
`CCc1cnc(CN(C)C2CCN(CCc3ccccn3)C2)o1` (centres undefined): the INHIBITION amounted to -3.88%.
Take `COc1cn(-c2ccccc2)nc1C(=O)NCCN1CCCC(C)C1` (centres undefined): the INHIBITION turned out to be 66.2%.
The same measure for `Cc1oc(-c2ccsc2)nc1CC(=O)NCC(=O)Nc1cn[nH]c1`: 11.01%.
For `O=C(CCOCC(F)(F)F)N1CCCC(n2ccnc2)C1` (centres undefined), the INHIBITION was 2.21%.
For `CN1CCC(c2nc3ccc(-c4cccc(F)c4)cn3n2)CC1` the value was 20.41%; for `NC(=O)c1csc(N2CCCC(c3nc4ccccc4[nH]3)C2)n1` (centres undefined), -41.06%.
The same measure for `c1ccc(N2CCCC3(CCN(Cc4ccsc4)C3)C2)nc1` (centres undefined): 33.14%; for `O=c1[nH]c(-c2ccc(F)cc2)nc2c1CCNC2`: 53.66%; for `CN1C[C@@H](n2cnc(-c3ccccc3)c2-c2nccn2C)C[C@H]1C(=O)O`: 28.07%.
For `Cn1nc(Cn2cccn2)c2c1CN(Cc1ccoc1)C2` the value was 15.34%.
On to `COc1cccc(-c2n[nH]cc2-c2nc(CC3CCN(C)CC3)no2)c1`, for which the INHIBITION is 38.67%.
For `CC(CO)(NCc1noc(Cc2ccccc2)n1)C1CCCCC1` (centres undefined) the value was -69.13%; for `CO[C@H]1CN(C(=O)c2cc3ccccc3[nH]2)CC[C@H]1N`, 13.24%; for `O=C(NCc1cccnc1N1CCCCC1)c1ccc2[nH]nnc2c1`, 54.47%.
For `CC(Nc1ccn(Cc2ccccn2)n1)C(=O)NC(C)(C)C` (centres undefined) the value was -48.1%; for `Cn1c(CC2CCS(=O)(=O)C2)nnc1SCCOc1ccccc1F` (centres undefined), 7.08%; for `Cc1nc(CCCC(=O)Nc2cccc(N3CCNC3=O)c2)cs1`, -33.58%.
For `O=C(CCNc1ncccn1)NCc1ccc(Br)s1` the value was 64.22%.
Take `CC(C)(C)c1nnc(CSc2ccccn2)o1`: the INHIBITION is on record as 58.9%.
The same measure for `CNc1oc(-c2cc(S(=O)(=O)N3CCCCCC3)c(C)o2)nc1C#N`: 5.96%; for `O=C1CC(c2ccncc2)c2c(sc3c2CCCC3)N1` (centres undefined): -5.89%.
For `O=C(Cn1nc(Br)nc1Br)N1CCCC1` the value was -14.58%; for `CN(CCCSc1ccccc1)C(=O)Cn1ncc(N(C)C)cc1=O`, 8.2%; for `CC(NC(=O)NCc1cccnc1N(C)C)c1ccc(F)cc1` (centres undefined), 59.21%.
For `c1ccc(-c2nc(CNC3CCc4ncnn4C3)cs2)cc1` (centres undefined) the value was -7.88%; for `CCCc1nnc(C(=O)N(C)Cc2cnc3ccccn23)o1`, -2.89%.
With `Cc1cn(CC(=O)NC2CCN(C(=O)C3CC3)CC2)c2ccccc12`, the INHIBITION is 41.44%.
For `CNC(=O)CS(=O)(=O)Cc1ccc(OC)c(F)c1` the value was 69.67%; for `Cc1c(F)cccc1S(=O)(=O)NCC(C)(C)CC(C)O` (centres undefined), 15.2%; for `O=C(Cc1ccccn1)N1CCc2ncnc(N3CCCC3)c2CC1`, -3.19%.
The same measure for `Cc1n[nH]c(C2CN(CC(=O)NCCc3ccccc3)CCO2)n1` (centres undefined): 19.43%; for `CCCOc1ncccc1CNc1nnc(C)c(C)c1C#N`: 42.12%; for `Cc1nn(CCO)c(C)c1CN1CCN(C2CCCCC2)C(=O)C1`: 57.21%.
For the molecule `Cc1ccc(-c2cnn(CC(=O)NC(C)C)c2)cc1`, the INHIBITION is reported as 72.31%.
For `Cn1nc(Cn2cccc2)c2c1CN(Cc1ccsc1)C2` the value was -6.88%; for `NC(=O)CSCCC(=O)NCC1CC1`, 37.87%; for `CC(NC(=O)Nc1ccc(-n2cncn2)cc1)C(=O)NC(C)(C)C` (centres undefined), 12.01%.
The same measure for `COCCN1CCC2(CC1)CC(N1CCOCC1)c1ccc(C)cc12` (centres undefined): 17.47%; for `CCC[C@@H]1CN(Cc2cc3c(cc2OC)OCCO3)C[C@H]1C(=O)O`: 19.59%.
The same measure for `CCn1nc(C)c2nc(C(C)C)nc(NCc3ccccn3)c21`: -11.34%; for `COC(=O)c1ccc(S(=O)(=O)N2CCCn3ncnc32)s1`: 59.68%.
In the case of `CC(NC(=O)CCCn1cnc2ccccc2c1=O)c1ncn[nH]1` (centres undefined), the INHIBITION is recorded as 22.27%.
The same measure for `Cn1ccc2c(ccn2CC(=O)Nc2ccc(Br)cc2)c1=O`: 0.5%; for `Cc1cc(=O)n2ncnc2n1CC(O)c1cc(Cl)ccc1Cl` (centres undefined): 50.59%.
The same measure for `CN1CCN(Cc2ccc(-c3ccc(-c4ccn[nH]4)cc3)nc2)CC1`: -35.16%; for `Cc1occc1C(=O)N1CCCC2(CCN(CCN3CCCC3)C2=O)C1` (centres undefined): -15.36%.
Consider `Cc1nc(CN2C(=O)CC[C@@H]3[C@H]2CCN3C(=O)c2ccccn2)cs1`, for which the INHIBITION was determined as 3.46%.
The same measure for `CCS(=O)(=O)N1CC(=O)N(CCCc2ccccc2)CC(O)C1` (centres undefined): 12.44%; for `O=C(Cn1ccc(C(=O)O)n1)Nc1c(Cl)cccc1Cl`: 25.07%.
Regarding `CCc1nnc(CSc2ccccn2)o1`, the INHIBITION is given as -9.88%.
